# Data as given in paper PMC5540273 (PLoS ONE, 2017).
# Read-outs that look alike come from different tables or passages of the source.
# What was measured:
# FGFR1 = conditions: concentration: 1 μM, replicates: in singlicate; n = 1
# FGFR2 = conditions: concentration: 1 μM, replicates: in singlicate; n = 1
# FGFR3 = conditions: concentration: 1 μM, replicates: in singlicate; n = 1
# FGFR4 = conditions: concentration: 1 μM, replicates: in singlicate; n = 1
# FGR = conditions: concentration: 1 μM, replicates: in singlicate; n = 1
# FLT1 = conditions: concentration: 1 μM, replicates: in singlicate; n = 1
# FLT3-autoinhibited = conditions: concentration: 1 μM, replicates: in singlicate; n = 1
# FLT3 = conditions: concentration: 1 μM, replicates: in singlicate; n = 1
# FLT4 = conditions: concentration: 1 μM, replicates: in singlicate; n = 1
# FRK = conditions: concentration: 1 μM, replicates: in singlicate; n = 1
# FYN = conditions: concentration: 1 μM, replicates: in singlicate; n = 1
# GAK = conditions: concentration: 1 μM, replicates: in singlicate; n = 1
# GCN2(Kin.Dom.2,S808G) = tested on: T1, GCN2(Kin.Dom.2,S808G); conditions: concentration: 1 μM, replicates: in singlicate; n = 1
# T1 construct: gene EIF2AK4
# GRK1 = conditions: concentration: 1 μM, replicates: in singlicate; n = 1
# GRK2 = tested on: T2, GRK2; conditions: concentration: 1 μM, replicates: in singlicate; n = 1
# T2 construct: gene ADRBK1
# GRK3 = tested on: T3, GRK3; conditions: concentration: 1 μM, replicates: in singlicate; n = 1
# T3 construct: gene ADRBK2
# GRK4 = conditions: concentration: 1 μM, replicates: in singlicate; n = 1
# GRK7 = conditions: concentration: 1 μM, replicates: in singlicate; n = 1
# GSK3A = conditions: concentration: 1 μM, replicates: in singlicate; n = 1
# GSK3B = conditions: n = 1
# [1] = concentration: 1 μM, replicates: in singlicate
# 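Further: KINOMEscan kinase panel screen.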
structure (smiles),measurement,setting,value
Cn1cc(-c2cnc(N)c3c(-c4ccc5c(c4)CCN5C(=O)Cc4ccccc4)csc23)cn1 [GSK2593074],%Inh,FGFR1,28%
same,%Inh,FGFR2,40%
same,%Inh,FGFR3,49%
same,%Inh,FGFR4,0%
same,%Inh,FGR,75%
same,%Inh,FLT1,79%
same,%Inh,FLT3-autoinhibited,0%
same,%Inh,FLT3,99%
same,%Inh,FLT4,31%
same,%Inh,FRK,38%
same,%Inh,FYN,25%
same,%Inh,GAK,11%
same,%Inh,"GCN2(Kin.Dom.2,S808G)",91.2%
same,%Inh,GRK1,0%
same,%Inh,GRK2,0%
same,%Inh,GRK3,0%
same,%Inh,GRK4,7%
same,%Inh,GRK7,6%
same,%Inh,GSK3A,5%
same,%Inh,GSK3B; [1],0%
O=C1NC(=O)C(c2ccccc2Cl)=C1Nc1cccc(Cl)c1 [SB-342409],%Inh,FGFR1,0%
same,%Inh,FGFR2,4%
same,%Inh,FGFR3,16%
same,%Inh,FGFR4,94.1%
same,%Inh,FGR,22%
same,%Inh,FLT1,11%
same,%Inh,FLT3-autoinhibited,0%
same,%Inh,FLT3,0%
same,%Inh,FLT4,0%
same,%Inh,FRK,15%
same,%Inh,FYN,22%
same,%Inh,GAK,7%
same,%Inh,"GCN2(Kin.Dom.2,S808G)",0%
same,%Inh,GRK1,13%
same,%Inh,GRK2,0%
same,%Inh,GRK3,36%
same,%Inh,GRK4,26%
same,%Inh,GRK7,0%
same,%Inh,GSK3A,45%
same,%Inh,GSK3B; 1 µM,33%
Cl.N#CCc1ccc(Nc2nccc(Nc3ccc(Oc4ccccc4)cc3)n2)cc1 [GW639905],%Inh,FGFR1,11%
same,%Inh,FGFR2,8%
same,%Inh,FGFR3,13%
same,%Inh,FGFR4,0%
same,%Inh,FGR,90.2%
same,%Inh,FLT1,43%
same,%Inh,FLT3-autoinhibited,23%
same,%Inh,FLT3,94.5%
same,%Inh,FLT4,12%
same,%Inh,FRK,39%
same,%Inh,FYN,74%
same,%Inh,GAK,31%
same,%Inh,"GCN2(Kin.Dom.2,S808G)",36%
same,%Inh,GRK1,0%
same,%Inh,GRK2,0%
same,%Inh,GRK3,45%
same,%Inh,GRK4,0%
same,%Inh,GRK7,0%
same,%Inh,GSK3A,0%
same,%Inh,GSK3B; [1],8%
COc1ccc(C)c(Nc2ccnc(Nc3ccc(-c4cnc[nH]4)cc3)n2)c1.Cl [GW784041],%Inh,FGFR1,23%
same,%Inh,FGFR2,4%
same,%Inh,FGFR3,48%
same,%Inh,FGFR4,100%
same,%Inh,FGR,86%
same,%Inh,FLT1,14%
same,%Inh,FLT3-autoinhibited,0%
same,%Inh,FLT3,15%
same,%Inh,FLT4,10%
same,%Inh,FRK,69%
same,%Inh,FYN,56%
same,%Inh,GAK,52%
same,%Inh,"GCN2(Kin.Dom.2,S808G)",100%
same,%Inh,GRK1,0%
same,%Inh,GRK2,0%
same,%Inh,GRK3,0%
same,%Inh,GRK4,27%
same,%Inh,GRK7,15%
same,%Inh,GSK3A,32%
same,%Inh,GSK3B; [1],0%
CCNc1nccc(-c2c(-c3ccc(F)cc3)ncn2C2CCN(C)CC2)n1,%Inh,FGFR1,0%
same,%Inh,FGFR2,6%
same,%Inh,FGFR3,0%
same,%Inh,FGFR4,0%
same,%Inh,FGR,0%
same,%Inh,FLT1,18%
same,%Inh,FLT3-autoinhibited,0%
same,%Inh,FLT3,24%
same,%Inh,FLT4,6%
same,%Inh,FRK,0%
same,%Inh,FYN,0%
same,%Inh,GAK,57%
same,%Inh,"GCN2(Kin.Dom.2,S808G)",0%
same,%Inh,GRK1,0%
same,%Inh,GRK2,0%
same,%Inh,GRK3,0%
same,%Inh,GRK4,0%
same,%Inh,GRK7,0%
same,%Inh,GSK3A,21%
same,%Inh,GSK3B; [1],0%
